# Test results as given in PubChem BioAssay (NCATS).
# Several values for one entry are separate records, joined by “and”; a condition that tells them apart may be missing. Equal values may be shown once. Results filed as inconclusive are left out. Where a call stands in place of a potency, no number is given. Activity calls are given as the source filed them. Unless noted, calls come from the whole dose curve; as a rule, active = well fitted curve in the direction sought with a large enough effect; inconclusive = small, poorly fitted or top-dose-only effect, or another doubt; inactive = no such curve, though single readings can be large; an effect the other way counts as inactive or inconclusive.
# Key:
# [1] = target: Cytochrome P450 1A2 (Homo sapiens) (UniProt P05177); test: p450-cyp1a2 (AID 410; calls by dose curve; note: potency is the fitted concentration of half-maximal effect)
# How it was run: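 20nM CYP1A2, 100uM Luciferin-ME (=Km), 100mM KPO4; cpd 10 min RT; +NADPH regen, 60 min RT; stop/detect 20 min; luminescence. Normalized to furafylline 57 uM = full inhibition.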
# [2] = target: Glucocorticoid receptor (Homo sapiens) (UniProt P04150); test: GR-GFP Redistribution (AID 450;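 active = compounds whose dose series gives a full or clear partial fitted curve of increased nuclear translocation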; note: potency is the fitted concentration of half-maximal effect); details: U2OS GR-GFP nuclear translocation, laser cytometry, 2 h
# [3] = target: Mitogen-activated protein kinase 10 (Mus musculus) (UniProt Q61831); test: JNK3 AlphaScreen Assay (AID 530; active = well fitted curve in either direction with a large enough effect, not every such curve was filed as active;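 note: kinase came from lysate of stimulated human HepG2 cells; signal reports phosphorylation of biotinylated GST-cJun 1-79 at Ser73 with 10 µM ATP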)
# How it was run: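 Kinase buffer: 20 mM Tris-HCl pH 7.6, 10 mM MgCl2, 1 mM DTT, 0.1 mM Na3VO4, 0.01% Tween-20; ATP 10 uM. Substrate biotin-GST-cJun(1-79), enzyme from activated HepG2 lysates. Detection by Ser73 phospho-antibody AlphaScreen.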
# [4] = target: 3',5'-cyclic-AMP phosphodiesterase 4B (Homo sapiens) (UniProt Q07343); test: qHTS Assay for Inhibitors of PDE-IV (AID 607; active = well fitted activation curve with a large enough effect in the main read-out, with a control signal flat, not every such curve was filed as active)
# How it was run: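 HEK293 ACTOne cells with CNG channel (1000/well), endogenous PDE4; membrane potential dye, compounds up to 22.9 uM final. Fluorescence Ex 535/Em 590; RO 20-1724 (100 uM final) as reference.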
# [5] = target: Cytochrome P450 3A4 (Homo sapiens) (UniProt P08684); test: qHTS Assay for Activators of Cytochrome P450 3A4 (AID 885); note: nearly all actives have a fitted effect of over 65% in size
# How it was run: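 Human CYP3A4 dealkylates Luciferin-PPXE to luciferin, which luciferase detection converts to light. Substrate was at its KM (25uM), buffer 200mM KPO4, reaction 60 min at RT.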
# [6] = target: Ubiquitin carboxyl-terminal hydrolase 1 (Homo sapiens) (UniProt O94782); test: Inhibitors of USP1/UAF1: Pilot qHTS (AID 504865);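 note: rhodamine fluorescence freed from ubiquitin-rhodamine substrate followed over time; top concentration of the series differs between compounds; nearly all actives have a fitted effect of over 35% in size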
# How it was run: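 Deubiquitinase activity followed as kinetic rhodamine fluorescence release from 150 nM Ub-Rho. 1 nM USP1/UAF1 with compound, after 15 min room-temperature preincubation, in HEPES pH 7.8 buffer containing TCEP, EDTA, BSA and Tween-20.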
# [7] = target: DNA dC->dU-editing enzyme APOBEC-3G (Homo sapiens) (UniProt Q9HC16); test: qHTS for inhibitors of Vif-A3G interactions: Validation (AID 588379)
# How it was run: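 Yellow fluorescence (Ex 488, Em 500-530) of Vif-coexpressing HeLa A3G-eYFP cells, scanned by Acumen cytometer, reports blocked A3G degradation. Cells plated at 700/well overnight at 37 deg C before compound addition, then a further overnight compound incubation at 37 deg C.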
# [8] = test system: Zika virus NS2B-NS3 protease; test: Primary screen GU AMC qHTS for Zika virus inhibitors (AID 1347154); note: nearly all actives have a fitted effect of over 70% in size; note: potency is the fitted concentration of half-maximal effect
# How it was run: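 Fluorogenic AMC-substrate cleavage by noncovalent NS2B-NS3 protease complex (25 nM, pH 8.0 Tris buffer with Tween 20) followed for 15 minutes at room temperature (~20% conversion). Percent inhibition from ex340/em450 signal change, fitted by 4-parameter Hill equation.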
# [9] = Primary qHTS for small molecule stabilizers of the endoplasmic reticulum resident proteome: Secreted ER Calcium Modulated Protein (SERCaMP) assay (AID 1508630)
# How it was run: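 The SH-SY5Y reporter protocol was run at 3 concentrations up to 38.3 uM (primary) or 11 concentrations (follow-up): 16 h compound, 100 nM thapsigargin for 4 h, then extracellular luciferase luminescence.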
# [10] = target: Glucocorticoid receptor (Homo sapiens) (UniProt P04150); test: GR-EFC Redistribution (AID 451; calls by dose curve; note: potency is the fitted concentration of half-maximal effect); details: CHO-K1 GR-EFC translocation, beta-gal luminescence, 2 h
# How it was run: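 Translocation of GR-ED fusion to nuclear EA restores b-gal, read by luminescence after 1 h room-temperature detection. Engineered CHO-K1 biosensor cells, 1,000/well, exposed 2 h at 37 C to titrations up to 46 uM final.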
# [11] = qHTS Assay for Lipid Storage Modulators (AID 1519; calls by dose curve); details: Drosophila S3 cells, BODIPY lipid droplet/cell ratio, laser cytometry, cells loaded with oleic acid; for activity change, negative = inhibition: at 57.5 µM (top of the series)
# How it was run: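 Cells seeded at 5,000 per well were treated with compounds over a concentration series and loaded with oleic acid (400 uM, as added). Lipid droplet fluorescence (488 nm excitation, 500-530 nm channel) was read by laser-scanning cytometry and normalized to 20 uM Triacsin C.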
# [12] = measured here: cell count channel max response
# [13] = measured here: lipid channel max response
# Chain of 3',5'-cyclic-AMP phosphodiesterase 4B (Homo sapiens) (Q07343 whole entry, looked up): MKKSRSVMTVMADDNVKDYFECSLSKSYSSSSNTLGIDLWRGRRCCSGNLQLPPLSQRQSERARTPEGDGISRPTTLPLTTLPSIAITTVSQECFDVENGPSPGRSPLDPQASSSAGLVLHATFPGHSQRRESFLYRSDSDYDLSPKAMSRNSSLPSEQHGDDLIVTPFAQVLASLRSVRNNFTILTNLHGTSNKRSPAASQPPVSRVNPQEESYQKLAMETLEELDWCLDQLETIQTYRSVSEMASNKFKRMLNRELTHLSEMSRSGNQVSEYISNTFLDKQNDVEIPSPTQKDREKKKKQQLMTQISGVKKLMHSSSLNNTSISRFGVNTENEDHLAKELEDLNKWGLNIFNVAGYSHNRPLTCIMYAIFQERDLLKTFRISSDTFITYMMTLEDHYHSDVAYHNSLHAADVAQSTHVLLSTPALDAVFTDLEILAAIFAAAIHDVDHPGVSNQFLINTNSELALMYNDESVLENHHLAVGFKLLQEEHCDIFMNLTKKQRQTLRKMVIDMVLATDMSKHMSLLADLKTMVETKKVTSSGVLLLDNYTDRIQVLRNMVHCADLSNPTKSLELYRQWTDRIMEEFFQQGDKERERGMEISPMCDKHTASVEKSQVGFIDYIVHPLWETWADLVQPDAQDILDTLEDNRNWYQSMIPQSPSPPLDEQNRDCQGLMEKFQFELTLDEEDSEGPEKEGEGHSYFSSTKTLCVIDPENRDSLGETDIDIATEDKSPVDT
# Chain of Cytochrome P450 3A4 (Homo sapiens) (P08684 whole entry, looked up): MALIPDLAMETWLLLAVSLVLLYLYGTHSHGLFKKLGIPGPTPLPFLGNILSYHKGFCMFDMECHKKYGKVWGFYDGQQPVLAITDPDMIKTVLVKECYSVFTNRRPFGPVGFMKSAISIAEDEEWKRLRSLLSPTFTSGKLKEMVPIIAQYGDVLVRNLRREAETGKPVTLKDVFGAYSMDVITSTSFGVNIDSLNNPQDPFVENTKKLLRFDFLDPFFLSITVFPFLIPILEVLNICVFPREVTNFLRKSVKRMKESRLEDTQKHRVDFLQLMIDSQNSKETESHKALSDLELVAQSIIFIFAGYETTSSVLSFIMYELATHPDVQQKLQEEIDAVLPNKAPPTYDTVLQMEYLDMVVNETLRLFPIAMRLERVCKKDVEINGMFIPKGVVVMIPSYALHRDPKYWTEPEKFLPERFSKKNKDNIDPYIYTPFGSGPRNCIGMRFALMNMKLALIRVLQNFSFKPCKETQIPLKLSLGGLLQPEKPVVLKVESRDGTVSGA
# Chain of Glucocorticoid receptor (Homo sapiens) (P04150 whole entry, looked up, the tested form may be a part): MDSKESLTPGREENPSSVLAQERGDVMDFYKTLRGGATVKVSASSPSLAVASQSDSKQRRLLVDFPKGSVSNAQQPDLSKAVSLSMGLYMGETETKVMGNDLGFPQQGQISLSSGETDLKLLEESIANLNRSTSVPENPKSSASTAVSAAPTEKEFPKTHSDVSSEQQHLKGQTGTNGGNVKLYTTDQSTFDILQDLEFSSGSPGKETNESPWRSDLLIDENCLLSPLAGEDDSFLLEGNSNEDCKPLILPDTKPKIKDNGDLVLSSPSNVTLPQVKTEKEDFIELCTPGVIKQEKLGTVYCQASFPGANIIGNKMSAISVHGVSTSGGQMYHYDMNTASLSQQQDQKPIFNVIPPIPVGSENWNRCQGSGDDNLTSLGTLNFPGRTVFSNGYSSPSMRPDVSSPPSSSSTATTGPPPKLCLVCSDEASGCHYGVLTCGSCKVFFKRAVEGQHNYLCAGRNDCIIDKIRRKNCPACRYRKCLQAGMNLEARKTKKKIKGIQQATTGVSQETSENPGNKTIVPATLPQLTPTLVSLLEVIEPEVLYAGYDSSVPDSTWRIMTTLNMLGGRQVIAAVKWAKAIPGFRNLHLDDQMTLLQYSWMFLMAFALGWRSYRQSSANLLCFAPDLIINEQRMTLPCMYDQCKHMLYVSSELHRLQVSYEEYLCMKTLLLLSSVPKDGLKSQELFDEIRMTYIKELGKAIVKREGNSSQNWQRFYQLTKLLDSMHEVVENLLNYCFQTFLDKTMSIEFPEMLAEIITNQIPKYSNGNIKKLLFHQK
# Chain of Cytochrome P450 1A2 (Homo sapiens) (P05177 whole entry, looked up): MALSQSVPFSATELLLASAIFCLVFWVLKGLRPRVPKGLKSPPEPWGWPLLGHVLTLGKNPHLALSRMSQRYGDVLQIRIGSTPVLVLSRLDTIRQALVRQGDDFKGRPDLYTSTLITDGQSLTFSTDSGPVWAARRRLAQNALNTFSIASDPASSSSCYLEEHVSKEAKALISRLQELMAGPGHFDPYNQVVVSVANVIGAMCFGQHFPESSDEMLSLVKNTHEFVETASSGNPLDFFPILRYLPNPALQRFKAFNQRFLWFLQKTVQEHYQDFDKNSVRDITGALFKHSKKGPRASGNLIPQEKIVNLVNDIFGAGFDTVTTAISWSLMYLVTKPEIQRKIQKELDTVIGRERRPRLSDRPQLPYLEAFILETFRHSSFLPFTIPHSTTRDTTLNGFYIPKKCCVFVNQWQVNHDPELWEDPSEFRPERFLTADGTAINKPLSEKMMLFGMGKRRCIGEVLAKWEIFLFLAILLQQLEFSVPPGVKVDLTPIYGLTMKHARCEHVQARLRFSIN
# Chain of DNA dC->dU-editing enzyme APOBEC-3G (Homo sapiens) (Q9HC16 whole entry, looked up): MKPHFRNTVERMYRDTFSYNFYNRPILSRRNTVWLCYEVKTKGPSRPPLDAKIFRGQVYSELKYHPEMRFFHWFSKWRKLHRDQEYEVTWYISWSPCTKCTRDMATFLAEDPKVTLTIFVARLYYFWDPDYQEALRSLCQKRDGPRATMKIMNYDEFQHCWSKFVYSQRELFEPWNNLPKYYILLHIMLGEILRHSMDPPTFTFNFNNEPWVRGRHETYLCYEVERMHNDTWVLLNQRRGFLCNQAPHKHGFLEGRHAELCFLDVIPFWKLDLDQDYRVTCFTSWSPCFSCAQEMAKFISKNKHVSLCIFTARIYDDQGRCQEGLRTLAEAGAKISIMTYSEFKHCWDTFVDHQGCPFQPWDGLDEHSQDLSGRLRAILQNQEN
# Chain of Ubiquitin carboxyl-terminal hydrolase 1 (Homo sapiens) (O94782 whole entry, looked up): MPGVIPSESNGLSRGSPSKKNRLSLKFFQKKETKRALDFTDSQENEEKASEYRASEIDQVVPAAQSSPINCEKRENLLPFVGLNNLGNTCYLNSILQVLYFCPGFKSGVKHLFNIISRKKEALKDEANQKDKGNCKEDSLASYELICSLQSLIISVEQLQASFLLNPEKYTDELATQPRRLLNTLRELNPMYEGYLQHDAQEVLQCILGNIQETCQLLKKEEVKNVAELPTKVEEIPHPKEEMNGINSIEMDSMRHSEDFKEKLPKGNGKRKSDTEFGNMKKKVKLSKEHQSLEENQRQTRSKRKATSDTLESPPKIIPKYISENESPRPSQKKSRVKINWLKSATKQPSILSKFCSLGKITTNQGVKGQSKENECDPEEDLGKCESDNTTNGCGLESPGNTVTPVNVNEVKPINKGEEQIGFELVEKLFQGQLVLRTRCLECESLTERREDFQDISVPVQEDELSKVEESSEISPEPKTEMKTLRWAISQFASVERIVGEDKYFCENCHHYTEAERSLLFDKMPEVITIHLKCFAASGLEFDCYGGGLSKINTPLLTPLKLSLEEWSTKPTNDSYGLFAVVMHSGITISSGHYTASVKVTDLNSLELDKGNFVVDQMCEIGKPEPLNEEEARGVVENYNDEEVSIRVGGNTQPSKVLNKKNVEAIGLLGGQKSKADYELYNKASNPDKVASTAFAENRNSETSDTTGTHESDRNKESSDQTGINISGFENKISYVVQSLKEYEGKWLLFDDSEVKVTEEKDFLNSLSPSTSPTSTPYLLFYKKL
SMILES,Potency [1],Potency [2],outcome [3],Potency [4],Potency [5],Potency [6],Potency [7],Potency [8],Potency [9],Potency [10],"activity change, negative = inhibition [11]","max response [11, 12] [%]","max response [11, 13] [%]"
C=CCN1CC[C@@]23c4c5ccc(O)c4O[C@H]2/C(=N\N=C2/CC[C@@]4(O)[C@H]6Cc7ccc(O)c8c7[C@@]4(CCN6CC=C)[C@@H]2O8)CC[C@]3(O)[C@@H]1C5,inactive,> 46 µM (inactive),inactive,inactive,inactive,inactive,inactive,inactive,inactive,,,,
CC1=C(O)C(=O)[C@H]2O[C@@H]2C1=O,inactive,> 46 µM (inactive),inactive,inactive,,inactive,,inactive,inactive,,,,
C/C(O)=C(/C#N)C(=O)Nc1cc(Br)ccc1Br,5.01 µM (active) and 2.51 µM (active),> 46 µM (inactive),,inactive,inactive,,inactive,inactive,inactive,> 46 µM (inactive),,,
c1ccc([C@H]2CNCc3ccccc32)cc1,inactive,> 46 µM (inactive),inactive,,inactive,inactive,inactive,inactive,inactive,> 46 µM (inactive),,,
N[C@@]1(C(=O)O)CC[C@H](C(=O)O)C1,inactive,> 46 µM (inactive),inactive,inactive,,inactive,inactive,inactive,inactive,> 46 µM (inactive),,,
C=C1[C@@H](O)C2C=CC[C@H](C)C(=O)[C@@](C)(O)C=C[C@@H](OC(C)=O)[C@@]23C(=O)N[C@H](Cc2ccccc2)[C@@H]3[C@@H]1C (stereo not given in full),inactive,> 46 µM (inactive),inactive,inactive,inactive,inactive,inactive,inactive,inactive,> 46 µM (inactive),,,
CN1CCN(C(=O)O[C@@H]2c3nccnc3C(=O)N2c2ccc(Cl)cn2)CC1,inactive,,inactive,inactive,,,inactive,inactive,inactive,,,,
CN(C(=O)Cc1ccccc1)[C@H](CN1CCCC1)c1ccccc1,inactive,> 46 µM (inactive),inactive,,,inactive,inactive,inactive,inactive,> 46 µM (inactive),,,
O=C1NCN(c2ccccc2)C12CCN(C[C@H]1COc3ccccc3O1)CC2,12.6 µM (active),,inactive,inactive,,,inactive,inactive,inactive,,,,
CN1C(=O)CCS(=O)(=O)[C@H]1c1ccc(Cl)cc1,inactive,> 46 µM (inactive),inactive,inactive,,,inactive,inactive,inactive,> 46 µM (inactive),,,
NC[C@H](CP(=O)(O)O)c1ccc(Cl)cc1,inactive,> 46 µM (inactive),inactive,inactive,,,inactive,inactive,inactive,,,,
Clc1ccc(C2=CCC[C@H]3CC[C@@H]2N3)cn1,15.8 µM (active),> 46 µM (inactive),inactive,,inactive,inactive,inactive,inactive,inactive,> 46 µM (inactive),,,
O=NN1CCCC1c1cccnc1 (stereo not given),,,,,,,,inactive,inactive,,,,
CCOC(=O)c1ncn2c1[C@H]1CCCN1C(=O)c1cc(OC)ccc1-2,inactive,> 46 µM (inactive),inactive,inactive,,inactive,inactive,inactive,inactive,,,,
CCNC(=O)[C@@H]1O[C@@H](n2cnc3c(N)ncnc32)[C@H](O)[C@H]1O,inactive,> 46 µM (inactive),,inactive,,inactive,inactive,inactive,,> 46 µM (inactive),0.939% (inactive),-12.5,-10.6
CN1C[C@H](CNC(=O)OCc2ccccc2)C[C@H]2c3cccc4c3c(cn4C)C[C@@H]21,,> 20.6 µM (inactive),inactive,inactive,,,inactive,inactive,inactive,,,,
N[C@H](C(=O)O)c1cc(=O)[nH]o1,inactive,> 46 µM (inactive),inactive,inactive,,,inactive,inactive,,> 46 µM (inactive),3.47% (inactive),-3.07,-3.59
CC1OC(=O)C(C(C)C)NC(=O)C(C(C)C)OC(=O)C(C(C)C)NC(=O)C(C)OC(=O)C(C(C)C)NC(=O)C(C(C)C)OC(=O)C(C(C)C)NC(=O)C(C)OC(=O)C(C(C)C)NC(=O)C(C(C)C)OC(=O)C(C(C)C)NC1=O (stereo not given),,,,,inactive,,,inactive,inactive,,,,
CC(C)(C)NC[C@@H](O)COc1cccc2[nH]c(C#N)cc12,,> 46 µM (inactive),inactive,,inactive,inactive,inactive,inactive,,,2.4% (inactive),-20.5,-17.5
CC[C@@H](CO)NC(=O)[C@H]1C=C2c3cccc4[nH]cc(c34)C[C@H]2N(C)C1,,> 46 µM (inactive),,inactive,,,inactive,29.9 µM (active),inactive,> 46 µM (inactive),,,
